84 compounds from paper PMC4336329 (PLoS ONE, 2015) can be followed below.

Among all 310,000 compounds or so, about 14,000 (4.5%) showed an effect of 50% or more. Effects have a minus sign here. The sample as a whole holds a higher share of strong results than the screen did.
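Note: peak tail current of the secondary pulse compared with the same well before compound.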

Chain of human ether-à-go-go-related gene (hERG) potassium channel (Q12809 whole entry, looked up): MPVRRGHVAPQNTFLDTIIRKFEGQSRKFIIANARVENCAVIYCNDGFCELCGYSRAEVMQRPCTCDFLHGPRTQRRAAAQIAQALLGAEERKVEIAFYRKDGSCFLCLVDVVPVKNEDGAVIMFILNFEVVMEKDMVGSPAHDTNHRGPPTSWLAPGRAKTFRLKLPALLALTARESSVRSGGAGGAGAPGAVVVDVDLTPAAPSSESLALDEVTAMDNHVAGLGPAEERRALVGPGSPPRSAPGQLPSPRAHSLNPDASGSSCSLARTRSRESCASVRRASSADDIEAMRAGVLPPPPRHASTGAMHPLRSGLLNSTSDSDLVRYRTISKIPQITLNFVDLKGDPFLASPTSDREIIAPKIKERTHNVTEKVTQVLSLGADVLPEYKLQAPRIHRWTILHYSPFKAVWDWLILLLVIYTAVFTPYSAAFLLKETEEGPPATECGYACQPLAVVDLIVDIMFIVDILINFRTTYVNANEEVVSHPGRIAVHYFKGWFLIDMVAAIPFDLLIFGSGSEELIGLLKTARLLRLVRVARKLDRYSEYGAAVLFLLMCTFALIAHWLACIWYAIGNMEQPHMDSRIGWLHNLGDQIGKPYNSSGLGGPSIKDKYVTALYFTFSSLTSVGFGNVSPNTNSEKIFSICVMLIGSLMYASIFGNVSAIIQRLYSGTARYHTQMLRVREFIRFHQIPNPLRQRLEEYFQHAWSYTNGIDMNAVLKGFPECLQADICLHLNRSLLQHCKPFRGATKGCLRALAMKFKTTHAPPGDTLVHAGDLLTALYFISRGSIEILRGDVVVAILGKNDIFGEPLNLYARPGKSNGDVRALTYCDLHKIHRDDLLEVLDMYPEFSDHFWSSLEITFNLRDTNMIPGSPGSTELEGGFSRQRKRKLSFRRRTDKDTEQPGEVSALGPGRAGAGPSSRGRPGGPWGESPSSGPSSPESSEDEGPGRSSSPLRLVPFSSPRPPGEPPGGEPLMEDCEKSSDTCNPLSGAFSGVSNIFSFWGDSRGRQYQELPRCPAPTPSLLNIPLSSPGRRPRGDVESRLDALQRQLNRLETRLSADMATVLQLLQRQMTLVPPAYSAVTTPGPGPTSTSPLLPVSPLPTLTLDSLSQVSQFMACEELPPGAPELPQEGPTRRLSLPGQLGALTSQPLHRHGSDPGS

This assay addresses human ether-à-go-go-related gene (hERG) potassium channel (human, UniProt Q12809). Description: primary screen, population patch clamp on CHO cells stably expressing hERG; higher = less effect of the substance.
As for `CC(C)Cc1nnc(NC(=O)CCC(=O)NC2CC2)s1`, the “hERG current change (%, negative = inhibition) at 10uM” value is listed as 21.9%. On to `CN(CC(=O)Nc1ccc(Cl)cc1)C(=O)CNC(=O)Cc1cccc2ccccc12`, for which the “hERG current change (%, negative = inhibition) at 10uM” value turned out to be 20.1%. As for `COc1ccc(CCNC(=O)CN(c2ccccc2)S(C)(=O)=O)cc1OC`, the “hERG current change (%, negative = inhibition) at 10uM” value was -8.06%. With `Cc1ccc(CN2CCN(CC(=O)O)C2=O)cc1`, the “hERG current change (%, negative = inhibition) at 10uM” value was 41.5%. As for `COc1ccc(CCC(=O)Nc2ncc(C)s2)cc1OC`, the “hERG current change (%, negative = inhibition) at 10uM” value is 16.2%. In the case of `CC1(c2ccccc2)O[C@@H]2C[C@H]3[C@@H]4CCC5=CC(=O)C=C[C@]5(C)[C@@]4(F)[C@@H](O)C[C@]3(C)[C@]2(C(=O)CO)O1` (stereo partly drawn) it was -78.6%; in that of `COc1ccc(CNC(=O)C(=O)NC2CCC(C)CC2)cc1` (stereo not drawn), 19.4%; in that of `CCC(=O)N1CCN(c2ccc(Cl)cc2NC(=O)Cc2ccc(Cl)cc2)CC1`, -54.5%. In the case of `COc1ccc(NC(=O)COC(=O)c2ccc(NS(=O)(=O)/C=C/c3ccccc3)cc2)cc1` it was 0.149%; in that of `COc1ccc(CCNC(=S)NCCc2ccc(OC)c(OC)c2)cc1OC`, 5.11%; in that of `CCOc1[nH]n(-c2ccccc2)c(=O)c1C=NCc1cccnc1`, -48.8%. `CCCC(=O)C1=C(O)C(C(=O)OC)C(C)(C)CC1=N` (stereo not drawn): the “hERG current change (%, negative = inhibition) at 10uM” value is listed as 19.9%. Regarding `O=C(Nc1nccs1)c1ccc(-c2ccc(Cl)cc2Cl)o1`, the “hERG current change (%, negative = inhibition) at 10uM” value turned out to be 25.5%. Regarding `CCOC(=O)N1CCN(c2ccc(C(C)=O)cc2F)CC1`, the “hERG current change (%, negative = inhibition) at 10uM” value worked out at 5.68%.

In the case of `COc1ccccc1N1CCN(C(=O)c2sc3ncn(CC(=O)N4CCC(C)CC4)c(=O)c3c2C)CC1`, the “hERG current change (%, negative = inhibition) at 10uM” value is given as -29.3%. Next, `O=C(CSCc1cccc(F)c1)N1CCN(c2ccccc2)CC1`: -19.2%. Turning to `NNC(=O)c1csc(-c2cccc(C(F)(F)F)c2)n1`, the “hERG current change (%, negative = inhibition) at 10uM” value was -30%. Next, `COc1ccccc1OCC(=O)N(Cc1nnc(-c2ccccc2Cl)o1)C1CC1`: -44.2%; `CN(C)S(=O)(=O)c1ccc(N2CCCC2)c(C(=O)Nc2ccccc2OC(F)F)c1`: -54.2%. Turning to `Cn1cc(Cl)nc1C(O)c1ccccc1` (stereo not drawn), the “hERG current change (%, negative = inhibition) at 10uM” value was 7.21%. In the case of `COc1ccc(CNC(=O)C[C@H]2C(=O)N(c3ccccc3)C[C@@H]2Cc2ccccc2)cc1`, the “hERG current change (%, negative = inhibition) at 10uM” value was -49.4%. `O=C(Cc1ccc(-n2c(=O)c3ccccc3n(Cc3ccc(F)cc3)c2=O)cc1)NCC1CCCO1` (stereo not drawn): the “hERG current change (%, negative = inhibition) at 10uM” value is given as -19.6%.

With `Cc1ccc(-n2[nH]c(C)c(/C=N/c3ccccn3)c2=O)cc1`, the “hERG current change (%, negative = inhibition) at 10uM” value turned out to be 2.58%. As for `C=C1CCC[C@]2(C)C[C@H]3OC(=O)C(CNC(C)CC)[C@H]3CC12` (stereo partly drawn), the “hERG current change (%, negative = inhibition) at 10uM” value is listed as 0.523%.

As to `COc1ccc(C)cc1-n1c(SCC(=O)Nc2cc(C)on2)nc2sc(C)c(C)c2c1=O`, the “hERG current change (%, negative = inhibition) at 10uM” value amounted to -2.19%. In the case of `CC(=O)NN1C(=O)/C(=C\c2ccc(Cl)cc2)SC1=S` it was 0.662%; in that of `CCOC(=O)C1CCN(C(=O)CN(c2cc(OC)ccc2OC)S(=O)(=O)c2ccccc2)CC1`, -2.73%; in that of `Cc1cccc(C(=O)Nc2ccccc2SCC2CSc3nc4ccccc4c(=O)n32)c1` (stereo not drawn), -80.4%.

On to `Cc1cc(C(=O)N/N=C/c2ccco2)c2ccccc2n1`, for which the “hERG current change (%, negative = inhibition) at 10uM” value was 1.37%.

In the case of `Cc1ccc(SCCNC(=S)Nc2cc(C)ccc2C)cc1`, the “hERG current change (%, negative = inhibition) at 10uM” value stood at 4.34%. Turning to `OCCCc1cn(CC2CCCCC2)nn1`, the “hERG current change (%, negative = inhibition) at 10uM” value is 2.61%. Next, `COc1ccc(N2CC(C(=O)N3CCN(C)CC3)CC2=O)cc1` (stereo not drawn): 15.4%; `CCOC(=O)C1=C(C)N(c2ccccc2)C(=O)/C1=C\c1cccs1`: 18.1%; `O=C(COc1ccc(Cl)cc1Br)N1CCN(S(=O)(=O)c2ccccc2)CC1`: -9.19%. In the case of `O=C(OCC1OC(n2ccc(=O)[nH]c2=O)C(Cl)C1O)c1ccccc1` (stereo not drawn) it was -9.37%; in that of `O=C(O)c1ccc(NS(=O)(=O)c2cc(C(=O)O)ccc2Br)cc1`, 17%; in that of `O=C(c1ccco1)N1CCN(Cc2nc3cc(Cl)ccc3c(=O)[nH]2)CC1`, -61.8%. For the compound `c1ccc2[nH]c(NCCCN3CCOCC3)nc2c1`, the “hERG current change (%, negative = inhibition) at 10uM” value is -6.61%.

For the compound `CCN1C(=O)Nc2cccc3cccc1c23`, the “hERG current change (%, negative = inhibition) at 10uM” value was 1.65%.

On to `O=C1SCCc2c1n(Cc1ccccc1)c1ccccc21`, for which the “hERG current change (%, negative = inhibition) at 10uM” value was 2.89%. In the case of `O=C(CC1C(=O)NCCN1Cc1cccc(F)c1)NC1CCC1` (stereo not drawn) it was -3.12%; in that of `N#CCSc1nnc(-c2cccnc2)n1-c1ccccc1`, -7.93%; in that of `C=CCn1c(CNC(=O)c2cccs2)n[nH]c1=S`, 15.5%. Regarding `COC(=O)c1ccc(/C=C/C(=O)O)cc1`, the “hERG current change (%, negative = inhibition) at 10uM” value is listed as 11.9%. For the compound `O=S(=O)(c1ccc(S(=O)(=O)n2cnc3ccccc32)cc1)N1CCCCCC1`, the “hERG current change (%, negative = inhibition) at 10uM” value was 3.15%. In the case of `O=C(C[n+]1cc(-c2ccc(F)cc2)n2c1CCC2)Nc1nc(-c2ccc(F)cc2)cs1.[Cl-]`, the “hERG current change (%, negative = inhibition) at 10uM” value is recorded as -76.7%. Next, `O=C(Nc1ccc(F)cc1)NC1CCN(Cc2ccccc2)CC1`: -36.7%; `O=C(CN1CCN(S(=O)(=O)c2ccc(Cl)cc2)CC1)Nc1ccc(F)cc1F`: -78.3%. On to `CS(=O)(=O)N1CCc2cc(C(=O)Nc3ccccc3)ccc21`, for which the “hERG current change (%, negative = inhibition) at 10uM” value is -1.25%. Next, `O=C(NCc1ccco1)c1ccccc1NC(=O)C1CC(=O)N(c2ccc(Cl)cc2)C1` (stereo not drawn): -78.4%. Next, `O=C(COc1cccnc1[N+](=O)[O-])N1N=C(c2ccc(Cl)cc2)CC1c1ccco1` (stereo not drawn): 16.9%.

For the compound `COc1cc(CNCCN(C)C)c(Br)cc1OCC(=O)NCc1ccccc1`, the “hERG current change (%, negative = inhibition) at 10uM” value is -29.2%. In the case of `CCOC(=O)C1(Cc2cccc(OC)c2)CCN(Cc2cnc(N)nc2)CC1` it was -28.2%; in that of `CCOC(=O)c1sc(NC(=O)CSc2nccc(C)n2)c(C#N)c1C`, -4.68%. As to `O=S(=O)(CCc1nc2ccccc2o1)c1ccc2ccccc2c1`, the “hERG current change (%, negative = inhibition) at 10uM” value was determined as 7.8%.

Regarding `N#Cc1nccnc1N1CCN(C(=O)Nc2ccccc2)CC1`, the “hERG current change (%, negative = inhibition) at 10uM” value is reported as 5.22%.

On to `COC(=O)C1=NNC2(c3ccc(C)cc3)C(=O)N(c3ccc(C)cc3)C(=O)C12` (stereo not drawn), for which the “hERG current change (%, negative = inhibition) at 10uM” value is on record as 16.5%. Next, `COc1cccc(CCN2CCC(CNS(=O)(=O)c3cc(-c4cc(C)no4)ccc3C)CC2)c1`: -77.2%; `O=C(CN1CCN(CC(=O)Nc2ccccc2Cl)CC1)Nc1ccc2c(c1)OCCO2`: -68.7%. As to `CCOc1cccc(OCC)c2c(C)[n+](CC3CCCO3)c(C)c1-2.[O-][Cl+3]([O-])([O-])[O-]` (stereo not drawn), the “hERG current change (%, negative = inhibition) at 10uM” value worked out at -36.9%. Next, `CCc1nnc2n1N=C(c1ccc(Cl)cc1)CS2`: 8.48%.

For `CN(C)CCCN1c2ccccc2Sc2ccc(Cl)cc21.Cl`, the “hERG current change (%, negative = inhibition) at 10uM” value is -42.2%.

Consider `O=C(CN1CCC(O)(c2ccc(F)cc2)CC1)NCc1ccc(F)cc1`, for which the “hERG current change (%, negative = inhibition) at 10uM” value is reported as -34.2%.

`COc1cc(Cl)c(C)cc1Nc1ncccn1`: the “hERG current change (%, negative = inhibition) at 10uM” value came to 4.73%. Next, `COc1cccc(C(=O)N2CCN(C3CCCCC3)CC2)c1.O=C(O)C(=O)O`: -13.5%; `CN1CCN(CC(=O)Nc2ccc(OC(F)(F)F)cc2)CC1.Cl`: -65.1%; `CC(C)CN1CCN(Cc2nc3ccccc3s2)CC1CCO` (stereo not drawn): -56.8%. In the case of `O=C(Nc1ccccc1[N+](=O)[O-])c1ccc(S(=O)(=O)N2CCCC2)cc1`, the “hERG current change (%, negative = inhibition) at 10uM” value was found to be 1.84%.

As for `CN(C)CCCN(C(=O)c1ccc2c(c1)CCCC2)c1nc2ccc(Cl)cc2s1.Cl`, the “hERG current change (%, negative = inhibition) at 10uM” value is listed as -43.8%. With `N=c1c2c(ncn1CCCO)Oc1c(ccc3ccccc13)C2c1ccccc1` (stereo not drawn), the “hERG current change (%, negative = inhibition) at 10uM” value is -70.4%. In the case of `Cc1ccc[n+](CC(=O)Nc2ccc([N+](=O)[O-])cc2)c1.[Cl-]` it was 10.9%; in that of `Cc1cc(SCC(=O)N2CCN(C(=O)c3ccco3)CC2)c(C)cc1Br`, -62.3%; in that of `O=C(CNC(=O)c1ccc(Br)o1)NNC(=O)c1ccc(Br)cc1`, -35.6%. With `CCc1ccc(N(CC(=O)NC(C)C)C(=O)CCC(=O)Nc2nccs2)cc1`, the “hERG current change (%, negative = inhibition) at 10uM” value turned out to be 13.4%.

For `Cc1ccc(NC(=O)c2ccccc2NS(=O)(=O)c2ccc(F)cc2)cc1S(=O)(=O)N1CCCCC1`, the “hERG current change (%, negative = inhibition) at 10uM” value is listed as 3.17%. Next, `C=C(C)CN(CC)Cc1c(C(=O)N(C)CCCC)nc2ccccn12`: -20.7%.

On to `COc1ccc(N2CCN(C(=O)c3ccc(NS(=O)(=O)c4ccc(F)c(F)c4)cc3)CC2)cc1`, for which the “hERG current change (%, negative = inhibition) at 10uM” value was -44.3%.

As for `CC(=O)N1CCC(=NNC(=O)CSc2cc(C)c(Br)cc2C)CC1`, the “hERG current change (%, negative = inhibition) at 10uM” value was 6.38%. `CN(Cc1ccc(F)cc1)C(=O)c1cc(COc2ccc(-n3cncn3)cc2)on1`: the “hERG current change (%, negative = inhibition) at 10uM” value was -78.3%. Next, `CN(C1CCCCC1)S(=O)(=O)c1cccc(C(=O)Nc2ccccn2)c1`: -53.7%; `CC(C)CC(=O)NC(=S)Nc1ccccc1C(=O)Nc1ccccc1`: 8.01%; `Cc1ccc(OCCNC(=O)CNC(=O)c2ccccc2Cl)cc1`: -3.58%. In the case of `O=C(c1ccc(N2CCCCC2)c([N+](=O)[O-])c1)N1CCN(S(=O)(=O)c2ccccc2)CC1` it was -49.9%; in that of `CCOc1ccc(NC(=S)NC(=O)/C=C/c2ccc(OC)cc2)c([N+](=O)[O-])c1`, 7.26%.
